Screening data as filed in PubChem BioAssay.
Calb FLC = C. albicans growth modulation with fluconazole; C. albicans CaCi-2 (fluconazole-resistant clinical isolate) + fluconazole, Alamar Blue growth, 48 h; growth inhibition, % (test concentration not listed); hit rate 0.57% among 300,000;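 active = growth inhibition above about 58% in most replicates, limit read from the data, passing the limit was not always enough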;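 note: all wells also contain fluconazole at 8 µg/ml as a sub-toxic cotreatment; 0% = median of DMSO wells and 100% = median of geldanamycin control wells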
PfHsp90 yeast 2 = inhibits growth of yeast expressing Plasmodium falciparum Hsp90; S. cerevisiae expressing PfHsp90, BacTiter-Glo ATP, 48 h; yeast lacking PDR1 and PDR3 efflux regulators; inhibition, % at 9.4 µM; hit rate 0.32% among 310,000; AID 504621;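 active = every replicate shows inhibition above about 80%, whatever the replicate mean, limit read from the data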;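 note: 0% = DMSO neutral controls and 100% = 20 µM radicicol positive controls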
SKKanGAS inh = inhibitors of SKKanGAS S. pyogenes growth in kanamycin (SK-promoter or general growth effect) | BacTiter-Glo, 6 h | inhibition, % at 7.5 µM | hit rate 1.3% among 300,000 | AID 1662;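 active = mean replicate score, as percent of positive control median, at least 50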;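 note: strain carries kanamycin resistance gene driven by streptokinase promoter and grows in 40 µg/ml kanamycin; loss of luminescence reflects streptokinase promoter inhibition or plain growth inhibition; 0% = median of DMSO wells and 100% = positive control at its reference dose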
TIM10 inh = growth inhibitors of TIM10 yeast strain. S. cerevisiae TIM10 strain growth, BacTiter-Glo luminescence, 24 h. inhibition, % at 10 µM. hit rate 1.4% among 330,000. AID 463195;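 active = inhibition of 40% or more at the single tested concentration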;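 note: wild-type TIM10 isogenic control strain grown at permissive 25 °C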
tim10-1 inh = tim10-1 yeast growth inhibition; AID 463190; inhibition, % at 20 µM; hit rate 2.2% among 330,000; S. cerevisiae tim10-1 ts strain growth, BacTiter-Glo, 24 h;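 active = inhibition of at least 40%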;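 note: mutant grown at 25 °C; 0% = DMSO wells with yeast and 100% = wells holding no yeast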
tim23-1 inh = growth inhibitors of tim23-1 mutant yeast | S. cerevisiae tim23-1 growth, BacTiter-Glo luminescence, 24 h | hit rate 1.3% among 330,000 | inhibition, % at 20 µM;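 active = growth inhibition of the mutant yeast at or above 50%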;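 note: temperature-sensitive mutant grown at 25 °C; plate controls were DMSO-treated mutant yeast for no effect and medium wells lacking yeast for full effect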
* = called active by the depositor; . = no result given. Sampled rows, rich in hits. Any-hit rate of the full collection: about 4.7%.

SMILES	Calb FLC	PfHsp90 yeast 2	SKKanGAS inh	TIM10 inh	tim10-1 inh	tim23-1 inh
COC(=O)c1nc(NC(=S)NC(=O)c2cccs2)sc1C	16.3	.	59.6*	15.4	16.3	24.3
Cc1ccc(C(=O)CC(=O)COc2ccc(Cl)cc2C)cc1	7.3	-14.8	101.0*	20.4	14.8	1.1
COc1ccc(C(=O)N2CCCC(Nc3ccc(F)cc3)C2)cc1F (stereo unspecified)	-1.5	4.9	-5.1	-3.6	-13.7	-2.9
Cc1ccc2c(c1)/C(=N/OS(=O)(=O)c1ccccc1)CCS2	0.5	.	6.0	8.9	27.8	1.9
COCCSc1nnc(NC(=O)C2CC(=O)N(c3ccc(C)cc3)C2)s1 (stereo unspecified)	99.2*	6.2	-0.5	3.5	11.9	7.9
Cc1ccc(NC(=O)c2ccc(C#CC3(O)CCCCC3)cc2)cc1C	-6.5	.	50.5*	1.7	14.0	3.1
CCCCn1c(O)c(C(CC)=Nc2ccc3c(c2)CCC3)c(=O)[nH]c1=O	38.3	-3.3	52.5*	31.2	12.0	3.9
NNC(=O)c1cc(-c2cccs2)nc2ccccc12	104.0*	15.2	1.7	14.8	21.6	34.1
COc1cccc(NC(=O)Nc2nc(SC)ns2)c1	-18.4	4.0	48.8	-3.8	-6.3	-4.0
CC(C)C(=O)N1CCN(c2ccc(NC(=O)c3cccs3)cc2Cl)CC1	8.7	23.9	-2.8	23.9	-14.4	34.2
COc1cc(/C=C/C(=O)c2ccc(C)c([N+](=O)[O-])c2)cc(OC)c1O	28.4	1.3	1.7	28.5	21.7	31.2
O=C(Cc1ccc(O)cc1)N/N=C/c1cccnc1	101.7*	-1.5	.	0.6	-0.9	-3.8
Cc1ccc(S(=O)(=O)NCC23C=CC(O2)C2C(=O)N(c4ccccc4)C(=O)C23)cc1 (stereo unspecified)	-3.7	106.0*	-6.5	7.2	-1.3	-7.8
CCCCCCCCC(=O)NNC(=O)c1c(O)c2ccccc2n(CC)c1=O	93.9*	6.0	106.4*	6.2	-21.4	31.6
CCCC(=O)NC(=S)NNC(=O)c1ccc([N+](=O)[O-])cc1	75.7*	9.7	-8.4	8.6	18.6	12.0
CC(C)=CCc1cc([C@@H]2COc3c(ccc4c3C=CC(C)(C)O4)C2)c(O)cc1O	30.7	104.5*	104.6*	25.6	27.2	43.0
CN(CC(=O)Nc1c(Cl)cccc1Cl)C(=O)c1ccc2nc[nH]c2c1	6.9	11.8	-29.5	-8.8	-2.4	-3.7
Cc1ccc(S(=O)(=O)N2[C@@H](c3cccc(Cl)c3)C(C(=O)O)=CC[C@H]2c2ccc3c(c2)OCO3)cc1	.	-19.6	.	-3.3	2.9	-0.7
O=C(COC(=O)/C=C/c1cccc(F)c1)Nc1cccc(S(=O)(=O)NC2=NCCCCC2)c1	.	7.3	.	-0.7	-5.6	-9.8
Cc1ccc(Cn2c(C3CCCN3c3nc(C)cs3)nc3cc(C(F)(F)F)ccc32)cc1 (stereo unspecified)	15.3	35.3	34.2	21.3	24.5	27.3
N[C@@H](Cc1cc(I)c(Oc2cc(I)c(O)c(I)c2)c(I)c1)C(=O)O	.	.	19.1	-10.5	-2.2	0.4
Cc1nn(Cc2c(Cl)cccc2Cl)c(C)c1NC(=O)c1cn(-c2ccccc2)nc1-c1ccccc1	1.9	33.1	62.9*	6.6	4.1	12.0
O=C(NCCCn1ccnc1)c1ccc(COc2ccccc2)o1	4.3	.	-16.0	-3.7	5.9	-14.2
Cc1[nH][nH]c(=O)c1C(c1c(C)[nH][nH]c1=O)c1cn(Cc2ccc(Cl)c(Cl)c2)c2ccccc12	-10.7	7.5	68.7*	.	.	.
C#CCn1c2ccccc2c2nc3ccccc3nc21	0.9	-20.0	-3.2	1.8	-15.5	-15.5
SMILES	Calb FLC	PfHsp90 yeast 2	SKKanGAS inh	TIM10 inh	tim10-1 inh	tim23-1 inh
COc1cccc(-c2nnc(Nc3nc4c(F)cccc4s3)o2)c1	-3.1	2.8	67.6*	-10.7	-5.4	5.5
CCOc1ccccc1OCCCCCc1c(C)n[nH]c1C	9.8	11.2	60.9*	3.3	39.3	3.5
O=C(Nc1nnc(C2=COCCO2)o1)c1cccc(C(F)(F)F)c1	3.4	-11.9	56.2*	15.1	27.7	17.3
Cc1cc(NC(=O)COC(=O)[C@@H]2CCCN2C(=O)c2cccs2)no1	.	-7.8	.	.	.	.
CCOC(=O)C1=C(C)N(c2ccc(C)c(C)c2)C(=O)/C1=C\c1ccco1	2.4	-15.7	-3.6	23.8	27.2	32.4
O=C(c1ccc(C(=O)N2CCCc3ccccc32)s1)N1CCCc2ccccc21	114.3*	.	12.1	-27.2	-32.2	-34.0
Cc1c(C(=O)OCC(=O)N(C)Cc2ccc(Cl)cc2)oc2ccccc12	.	17.1	.	-3.1	-0.7	31.4
CCCCCc1c(C)[nH]c2nc3ccccc3n2c1=O	-5.1	-7.1	4.1	26.3	24.5	44.3
CC(=NNC(=S)N1CC2CCC(CC2)C1)c1cnccn1	.	145.0*	.	.	.	.
CN1CCN(/N=C/c2ccc(N(C)c3ccccc3)cc2)CC1	9.3	-8.3	-0.7	-32.3	4.6	8.9
COc1ccc(C)cc1NC(=O)C(Sc1nnnn1C)c1ccccc1 (stereo unspecified)	95.2*	0.2	-4.6	11.4	18.1	9.3
CCOC(=O)C1CCN(CCC(=O)Nc2ccc(F)cc2)CC1	106.9*	-9.2	-5.6	-3.8	-5.4	1.0
OC[C@H]1OC(O)[C@H](O)[C@@H]1O (stereo partly specified)	.	2.3	.	7.5	0.0	0.5
COc1ccccc1-c1nnc(Nc2nc3c(OC)cccc3s2)o1	0.0	.	91.4*	16.7	9.0	1.7
O=C1NC(=O)C2(CCCCCC2)N1	.	4.7	.	.	.	.
Cc1cc(C)n2c(SCC(=O)Nc3cccc(S(N)(=O)=O)c3)nnc2n1	.	-4.3	.	0.8	-5.2	2.6
COc1ccc(C(=O)/C(C#N)=N/Nc2cccc([N+](=O)[O-])c2)cc1	16.2	1.1	50.6*	.	.	.
FC(F)(F)COc1nc(OCC(F)(F)F)nc(N2CCN(c3ccccc3)CC2)n1	88.5*	21.5	.	-9.9	2.0	26.0
COc1ccccc1-n1c(C)cc(/C=C2/C(=N)N3C(=NC2=O)SN=C3S(C)(=O)=O)c1C	25.0	-1.6	35.8	8.4	16.1	10.7
O=C(CCCCCN1C(=O)c2cccc3cccc(c23)C1=O)N1CCOCC1	107.5*	.	-3.1	9.4	13.2	17.2
COc1cc(NC(=S)Nc2ccccn2)cc(OC)c1OC	6.5	-30.8	-11.0	9.2	32.9	0.1
CNC1=C(N(C(C)=O)c2ccc(Br)cc2)C(=O)c2ccccc2C1=O	102.7*	7.8	56.5*	.	.	.
COc1cc2nc(-c3ccc(Br)o3)oc(=O)c2cc1OC	1.7	-7.7	-6.5	30.8	26.7	19.2
Nc1ccccc1Sc1nc2ccccc2[nH]1	6.7	-2.0	60.9*	12.6	16.7	18.1
Cn1c(-c2c(N)n(CCc3ccccc3)c3nc4ccccc4nc23)nc2ccccc21	93.6*	-10.1	104.2*	-13.1	-28.6	6.5
CC1(C)CC(NS(=O)(=O)c2ccc(S(N)(=O)=O)cc2)CC(C)(C)N1	.	1.0	3.0	9.4	15.7	6.4
